Data reported in the supplement of paper PMC7411054.
Where a name gives a salt, the structure may show the parent alone.

tested on: A549-GM130-SQSTM1; experiment: phenotypically active (imaging signature differs from DMSO and reproducible) at any of 0.3-9 uM (binary (1 = active, 0 = inactive)); higher = active; details: treatment time: 24 h
How it was run: (§1)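 Cells from fifteen gene-edited reporter lines (A549, HepG2 and WPMY1) were treated for 24 h at 0.3, 1, 3 or 9 µM and imaged live, four wells per condition. Features were normalised per well to solvent control wells. A condition deviated if ≥3 of 4 wells passed the 95th percentile of control Euclidean distances and was reproducible if its median replicate Pearson correlation beat the 95th percentile of non-replicates; phenotypic activity needed both.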

Row | SMILES | phenotypically active
1 | O=P(O)(O)C(O)(Cc1cccnc1)P(=O)(O)O [risedronate] | 0 (inactive)
2 | O=C(CCc1ccc(O)cc1)c1c(O)cc(O)cc1O[C@@H]1O[C@H](CO)[C@@H](O)[C@H](O)[C@H]1O [Phloridzin] | 0 (inactive)
3 | CC(C)NCCCC1(C(N)=O)c2ccccc2-c2ccccc21 [indecainide] | 0 (inactive)
4 | COc1c2occc2cc2ccc(=O)oc12 [methoxsalen] | 0 (inactive)
5 | CC(=O)N[C@@H](CC(=O)O)C(=O)N[C@@H](CCC(=O)O)C(=O)O [Spaglumic acid] | 0 (inactive)
6 | OCC(CO)N[C@H]1C[C@](O)(CO)[C@@H](O)[C@H](O)[C@H]1O [Voglibose] | 0 (inactive)
7 | CCOc1ccccc1OCCN[C@H](C)Cc1ccc(OC)c(S(N)(=O)=O)c1 [tamsulosin] | 0 (inactive)
8 | O=C1NC(=O)/C(=C\c2cccc(C(F)(F)F)c2)S1 | 0 (inactive)
9 | NS(=O)(=O)c1cc(Cl)c(Cl)c(S(N)(=O)=O)c1 [diclofenamide] | 0 (inactive)
10 | CN1CCN2c3ncccc3Cc3ccccc3C2C1 (stereo not drawn) [Mirtazapine] | 0 (inactive)
11 | O=C1N(c2ccccc2)c2ccccc2C1(Cc1ccncc1)Cc1ccncc1 [linopirdine] | 0 (inactive)
12 | C[C@H]1[C@H](C)CC[C@]2(C(=O)O)CC[C@]3(C)C(=CC[C@@H]4[C@@]5(C)CC[C@H](O)C(C)(C)[C@@H]5CC[C@]43C)[C@H]12 [Ursolic acid] | 0 (inactive)
13 | CCOC(=O)[C@H](CCc1ccccc1)N[C@@H](C)C(=O)N1Cc2ccccc2C[C@H]1C(=O)O [quinapril] | 0 (inactive)
14 | CC1(C)CCC(C)(C)c2cc(C3(c4ccc(C(=O)O)cc4)OCCO3)ccc21 | 0 (inactive)
15 | CCCCCCCCCN1C[C@H](O)[C@@H](O)[C@H](O)[C@H]1CO [N-Nonyldeoxynojirimycin] | 0 (inactive)
16 | CC(=O)O[C@H]1C[C@@H]2CC[C@@H]3[C@H](CC[C@@]4(C)[C@H]3C[C@H]([N+]3(C)CCCCC3)[C@@H]4OC(C)=O)[C@@]2(C)C[C@@H]1N1CCCCC1 [vecuronium] | 0 (inactive)
17 | O=C(O)c1cc(/N=N/c2ccc(O)c(C(=O)O)c2)ccc1O [olsalazine] | 0 (inactive)
18 | CCOC(=O)[C@H](CCc1ccccc1)N[C@H]1CCc2ccccc2N(CC(=O)O)C1=O [benazepril] | 0 (inactive)
19 | O=C(c1ccccc1)c1ccc2n1CCC2C(=O)O (stereo not drawn) [ketorolac] | 0 (inactive)
20 | CN1C(=O)CC[C@H]1c1cccnc1 [(-)-Cotinine] | 0 (inactive)

Row | SMILES | phenotypically active
21 | CN1C(=O)OC(C)(C)C1=O [trimethadione] | 0 (inactive)
22 | CCC(=C(CC)c1ccc(O)cc1)c1ccc(O)cc1 (stereo in doubt) [diethylstilbestrol] | 0 (inactive)
23 | CCOc1cc(CC(=O)N[C@@H](CC(C)C)c2ccccc2N2CCCCC2)ccc1C(=O)O [repaglinide] | 0 (inactive)
24 | O=C(Cn1ccnc1[N+](=O)[O-])NCc1ccccc1 [benznidazole] | 0 (inactive)
25 | CCCc1nn(C)c2c(=O)[nH]c(-c3cc(S(=O)(=O)N4CCN(C)CC4)ccc3OCC)nc12 [Sildenafil citrate] | 0 (inactive)
26 | CCN(CC)CC(=O)Nc1c(C)cccc1C [lidocaine] | 0 (inactive)
27 | COc1ccc([C@@H]2Sc3ccccc3N(CCN(C)C)C(=O)[C@@H]2OC(C)=O)cc1 [diltiazem] | 0 (inactive)
28 | COc1ccc(CCN(C)CCCN2CCc3cc(OC)c(OC)cc3CC2=O)cc1OC [zatebradine] | 0 (inactive)
29 | CC(C)NCC(O)c1ccc(O)c(O)c1 (stereo not drawn) [Isoproterenol hydrochloride] | 0 (inactive)
30 | O=C(O)c1ccc(O)c2ncccc12 | 0 (inactive)
31 | NCCCC[C@H](N[C@@H](CCc1ccccc1)C(=O)O)C(=O)N1CCC[C@H]1C(=O)O [lisinopril] | 0 (inactive)
32 | C#C[C@]1(O)CC[C@H]2[C@@H]3CCc4cc(OC5CCCC5)ccc4[C@H]3CC[C@@]21C [quinestrol] | 0 (inactive)
33 | O=C(NCc1ccccn1)Nc1nnc(-c2ccco2)o1 | 0 (inactive)
34 | O=C1c2ccccc2C(Cc2ccncc2)(Cc2ccncc2)c2ccccc21 | 0 (inactive)
35 | CCOC(=O)C(C)(C)Oc1ccc(Cl)cc1 [Clofibrate] | 0 (inactive)
36 | CC(C)(Sc1ccc(CCN(CCCCC2CCCCC2)C(=O)NC2CCCCC2)cc1)C(=O)O | 0 (inactive)
37 | O=c1[nH]cnc2c1ncn2[C@H]1CC[C@@H](CO)O1 [Didanosine] | 0 (inactive)
38 | CC(c1cc2ccccc2s1)N(O)C(N)=O (stereo not drawn) [zileuton] | 0 (inactive)
39 | COc1ccc2[nH]c(S(=O)Cc3ncc(C)c(OC)c3C)nc2c1 (stereo not drawn) [omeprazole] | 0 (inactive)

tested on: A549-TP53BP1-CLTA; experiment: as above; details: treatment time: 24 h
How it was run: as §1

Row | SMILES | phenotypically active
40 | O=P(O)(O)C(O)(Cc1cccnc1)P(=O)(O)O [risedronate] | 0 (inactive)
41 | O=C(CCc1ccc(O)cc1)c1c(O)cc(O)cc1O[C@@H]1O[C@H](CO)[C@@H](O)[C@H](O)[C@H]1O [Phloridzin] | 0 (inactive)
42 | CC(C)NCCCC1(C(N)=O)c2ccccc2-c2ccccc21 [indecainide] | 0 (inactive)
43 | COc1c2occc2cc2ccc(=O)oc12 [methoxsalen] | 0 (inactive)
44 | CC(=O)N[C@@H](CC(=O)O)C(=O)N[C@@H](CCC(=O)O)C(=O)O [Spaglumic acid] | 0 (inactive)
45 | OCC(CO)N[C@H]1C[C@](O)(CO)[C@@H](O)[C@H](O)[C@H]1O [Voglibose] | 0 (inactive)
46 | CCOc1ccccc1OCCN[C@H](C)Cc1ccc(OC)c(S(N)(=O)=O)c1 [tamsulosin] | 0 (inactive)
47 | O=C1NC(=O)/C(=C\c2cccc(C(F)(F)F)c2)S1 | 0 (inactive)
48 | NS(=O)(=O)c1cc(Cl)c(Cl)c(S(N)(=O)=O)c1 [diclofenamide] | 0 (inactive)
49 | CN1CCN2c3ncccc3Cc3ccccc3C2C1 (stereo not drawn) [Mirtazapine] | 0 (inactive)
50 | O=C1N(c2ccccc2)c2ccccc2C1(Cc1ccncc1)Cc1ccncc1 [linopirdine] | 0 (inactive)
51 | C[C@H]1[C@H](C)CC[C@]2(C(=O)O)CC[C@]3(C)C(=CC[C@@H]4[C@@]5(C)CC[C@H](O)C(C)(C)[C@@H]5CC[C@]43C)[C@H]12 [Ursolic acid] | 0 (inactive)
52 | CCOC(=O)[C@H](CCc1ccccc1)N[C@@H](C)C(=O)N1Cc2ccccc2C[C@H]1C(=O)O [quinapril] | 0 (inactive)
53 | CC1(C)CCC(C)(C)c2cc(C3(c4ccc(C(=O)O)cc4)OCCO3)ccc21 | 0 (inactive)
54 | CCCCCCCCCN1C[C@H](O)[C@@H](O)[C@H](O)[C@H]1CO [N-Nonyldeoxynojirimycin] | 0 (inactive)
55 | CC(=O)O[C@H]1C[C@@H]2CC[C@@H]3[C@H](CC[C@@]4(C)[C@H]3C[C@H]([N+]3(C)CCCCC3)[C@@H]4OC(C)=O)[C@@]2(C)C[C@@H]1N1CCCCC1 [vecuronium] | 0 (inactive)
56 | O=C(O)c1cc(/N=N/c2ccc(O)c(C(=O)O)c2)ccc1O [olsalazine] | 0 (inactive)
57 | CCOC(=O)[C@H](CCc1ccccc1)N[C@H]1CCc2ccccc2N(CC(=O)O)C1=O [benazepril] | 0 (inactive)
58 | O=C(c1ccccc1)c1ccc2n1CCC2C(=O)O (stereo not drawn) [ketorolac] | 0 (inactive)
59 | CN1C(=O)CC[C@H]1c1cccnc1 [(-)-Cotinine] | 0 (inactive)

Row | SMILES | phenotypically active
60 | CN1C(=O)OC(C)(C)C1=O [trimethadione] | 0 (inactive)
61 | CCC(=C(CC)c1ccc(O)cc1)c1ccc(O)cc1 (stereo in doubt) [diethylstilbestrol] | 0 (inactive)
62 | CCOc1cc(CC(=O)N[C@@H](CC(C)C)c2ccccc2N2CCCCC2)ccc1C(=O)O [repaglinide] | 0 (inactive)
63 | O=C(Cn1ccnc1[N+](=O)[O-])NCc1ccccc1 [benznidazole] | 0 (inactive)
64 | CCCc1nn(C)c2c(=O)[nH]c(-c3cc(S(=O)(=O)N4CCN(C)CC4)ccc3OCC)nc12 [Sildenafil citrate] | 0 (inactive)
65 | CCN(CC)CC(=O)Nc1c(C)cccc1C [lidocaine] | 0 (inactive)
66 | COc1ccc([C@@H]2Sc3ccccc3N(CCN(C)C)C(=O)[C@@H]2OC(C)=O)cc1 [diltiazem] | 0 (inactive)
67 | COc1ccc(CCN(C)CCCN2CCc3cc(OC)c(OC)cc3CC2=O)cc1OC [zatebradine] | 0 (inactive)
68 | CC(C)NCC(O)c1ccc(O)c(O)c1 (stereo not drawn) [Isoproterenol hydrochloride] | 0 (inactive)
69 | O=C(O)c1ccc(O)c2ncccc12 | 0 (inactive)
70 | NCCCC[C@H](N[C@@H](CCc1ccccc1)C(=O)O)C(=O)N1CCC[C@H]1C(=O)O [lisinopril] | 0 (inactive)
71 | C#C[C@]1(O)CC[C@H]2[C@@H]3CCc4cc(OC5CCCC5)ccc4[C@H]3CC[C@@]21C [quinestrol] | 0 (inactive)
72 | O=C(NCc1ccccn1)Nc1nnc(-c2ccco2)o1 | 0 (inactive)
73 | O=C1c2ccccc2C(Cc2ccncc2)(Cc2ccncc2)c2ccccc21 | 0 (inactive)
74 | CCOC(=O)C(C)(C)Oc1ccc(Cl)cc1 [Clofibrate] | 0 (inactive)
75 | CC(C)(Sc1ccc(CCN(CCCCC2CCCCC2)C(=O)NC2CCCCC2)cc1)C(=O)O | 0 (inactive)
76 | O=c1[nH]cnc2c1ncn2[C@H]1CC[C@@H](CO)O1 [Didanosine] | 0 (inactive)
77 | CC(c1cc2ccccc2s1)N(O)C(N)=O (stereo not drawn) [zileuton] | 0 (inactive)
78 | COc1ccc2[nH]c(S(=O)Cc3ncc(C)c(OC)c3C)nc2c1 (stereo not drawn) [omeprazole] | 0 (inactive)
